Bioassay records from PubChem BioAssay.
p53ts 32C tox: kills p53ts cells at the permissive temperature; H1299-p53A138V at 32C, ATP luminescence viability, 24 h; Potency, µM (doses to about 46.1 µM), without a hit: top-dose activity change, negative = cytotoxicity, usual class: cytotoxic; hit rate 0.93% among 130,000;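 also: 0% = DMSO and -100% = full killing by reference compound; nearly all actives have a fitted effect of over 55% in size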
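H1299-p53 A138V cells (temperature-sensitive p53) exposed 24 h to up to 46 uM compound at 32C, where p53 is wild-type in conformation. Viability read as ATP luminescence and normalised to DMSO and 100 uM tamoxifen. AC50 fitted with the Hill equation.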
Imprint erasure: inducers of genomic imprint erasure in mouse ES cells. Potency, µM (series often up to 60.7 µM), for inactives: top-dose activity change, positive = activation, hits mostly activators. hit rate 0.02% among 110,000. mouse ES Peg3-LacZ reporter, beta-gal luminescence, 40 h
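Imprint erasure is scored as LacZ activity from the silenced maternal Peg3 allele in feeder-free female ES cells cultured 40 h with LIF. Luminescence is normalized to in-plate negative controls and fitted to the Hill equation.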
IkB signaling: inhibitors of IkB signaling in ABC-DLBCL cells. Potency, µM (top dose mostly 57.1 µM), inactives show at the top dose IkBa stabilization activation. hit rate 0.04% among 110,000. ABC-DLBCL IkBa-CBG/CBR dual luciferase ratio, 4 h; response scale: scaled: untreated 0%, proteasome inhibitor 100%. AID 445; active = well fitted curve in the direction sought with a large enough effect in the signal ratio, not every such curve was filed as active; inconclusive = small, poorly fitted or top-dose-only effect, or a change in a side signal; the % refers to the signal ratio;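 also: the direction sought is a rising ratio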
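Luminescence ratio of IκBα-fused green versus native red beetle luciferase in OCI-Ly3 cells, 4 h post-doxycycline with compound; red signal alone, scaled from basal (0%) to zero light (-100%), flagged nonspecific or cytotoxic effects.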
p53ts 39C kill: cytotoxicity in p53ts cells at nonpermissive temperature | hit rate 1.5% among 130,000 | H1299-p53A138V viability at 39C, ATP luminescence, 24 h | Potency, µM (highest dose often 46.1 µM), without a hit: at the highest dose activity change, negative = cell killing, usual class: cytotoxic; also: % is scaled to controls: 0 for no effect and ±100 for the full control effect; nearly all actives have a fitted effect of over 55% in size
* = called active by the depositor; ? = inconclusive; . = not tested or not shown; [ ] = another dose, or the depositor's remark. Sampled rows, rich in hits. Any-hit rate of the full collection: about 1.8%. Unless noted, calls follow the shape of the dose curve; as a rule, active = well fitted curve in the direction sought with a large enough effect; inconclusive = small, poorly fitted or top-dose-only effect, or another doubt; inactive = no such curve, though single readings can be large; an effect the other way counts as inactive or inconclusive. Potency is read from the fitted curve at half-maximal effect.

SMILES | p53ts 32C tox | Imprint erasure | IkB signaling | p53ts 39C kill
O=C(NCCCc1nc2ccccc2n1Cc1ccc(Cl)cc1)c1ccco1 | -10% | -11%[10.9 µM] | -3% | -26%
O=C(NCC(c1ccco1)S(=O)(=O)c1cccs1)c1ccc(C(F)(F)F)cc1 (stereo not drawn) | -4% | 8%[10.9 µM] | ? | -24%
CCCCN(C(=O)NC(=O)Nc1nc2ccc(OC)cc2s1)S(C)(=O)=O | 13µM* | -49% | -4% | ?
O=C(O)[C@H](C1NCCS1)N1C(=O)c2ccccc2C1=O (stereo partly drawn) | . | -3%[10.9 µM] | . | .
CCCCC(CC)CO (stereo not drawn) | -4%[1.84 µM] | 8% | -1% | 0%
COc1ccc(C(=O)Nc2cccc(C)c2)cc1 | 6.3µM* | -87% | ? | 5µM*
CCC(Oc1ccccc1)C(=O)Nc1ccccc1OCc1cc(=O)n2ccccc2n1 (stereo not drawn) | 12% | 15%[10.9 µM] | 1% | -11%
Cc1ccc(C2C=C(c3ccc(Cl)cc3)Nc3nc(NC(=O)c4ccco4)nn32)cc1 (stereo not drawn) | 3% | 18%[10.9 µM] | -3% | 6%
Cc1ccc(Nc2nc3nonc3nc2Nc2cccc(C(F)(F)F)c2)cc1Cl | 13µM* | -30%[10.9 µM] | ? | 10µM*
O=C(O)CCCC[C@H]1CCSS1 | -6% | . | 2% | 5%
CCCCN(C)CCCNC(=O)Cn1ncc2c3ccccc3n(Cc3cc(C)ccc3C)c2c1=O | -6% | 27%[10.9 µM] | 0% | 2.5µM*
Cc1cccc(C(=O)Nc2sc3c(c2C(=O)O)CCCC3)c1 | ? | -71%[10.9 µM] | ? | 13µM*
CCOc1ccc(C2=CC(c3cccc(Br)c3)n3c(nc4ccccc43)N2)cc1Cl (stereo not drawn) | -7% | -22%[10.9 µM] | 6% | -18%
Cc1ccc(C(=O)Nc2ccc3c(c2)OCO3)cc1S(=O)(=O)N1CCCC1 | -14% | -23% | 8% | -16%
O=C(O)c1ccc(NC(=O)c2cc3ccccc3o2)cc1 | 7.9µM* | -41%[10.9 µM] | ? | 10µM*
c1ccc(-c2noc(-c3ccc4c(c3)OCO4)n2)nc1 | 0.63µM* | -92% | ? | 1µM*
Cc1ccc2oc(-c3ccccc3)c(O)c(=O)c2c1 | -14% | -6% | 0%[11.4 µM] | -5%
O=C(Nc1ccc2c(c1)OCO2)c1ccc(CN2CCOCC2)cc1 | 13µM* | -21% | -1% | ?
COc1ccc(CNc2ncnc3c2cnn3-c2ccc(C)c(C)c2)cc1 | -4% | -12%[10.9 µM] | -1% | -25%
CC(N)=NCCCC[C@@H](N)C(=O)O | . | -5% | . | .
CCCCn1c(NC(=O)c2ccc(F)cc2)c(C#N)c2nc3ccccc3nc21 | -9% | -31% | ? | 13%
CCOC(=O)c1scc(-c2ccccc2)c1S(=O)(=O)N1CCN(c2ccc(Cl)cc2)CC1 | -2% | -14%[10.9 µM] | ? | -21%
Cc1cccc(CNC(=O)Cc2ccc(NC(=O)N3CCCCc4ccccc43)cc2)c1 | -1% | -14%[10.9 µM] | 4% | -24%
COCc1cc(=O)n2c(-c3ccc(C)cc3)n[nH]c2n1 | 10µM* | -30% | ? | 10µM*
Cc1ccc(CNC(=O)c2ccc3c(c2)nc2n3CCOC2)cc1 | 10% | -10%[10.9 µM] | 2% | 6%
SMILES | p53ts 32C tox | Imprint erasure | IkB signaling | p53ts 39C kill
O=C(NCC1CCN(Cc2cccc(Cl)c2)CC1)Nc1ccc(F)c(Cl)c1 | 11% | -10%[10.9 µM] | ? | ?
Cc1cc(C)c2c(N)c(C(=O)Nc3nccs3)sc2n1 | 0.79µM* | -47% | 10% | 1µM*
N#Cc1c(C(F)(F)F)cc(-c2cccs2)nc1SCC(=O)Nc1cccc(Br)c1 | -15% | -3%[10.9 µM] | ? | 13µM*
c1ccc2c(c1)Cc1cc3cc4c(cc3nc1-2)OCO4 | 1µM* | -90% | . | 1.3µM*
COc1cc(/C=C/C(=O)c2cccs2)cc(OC)c1OC | 6.3µM* | -31% | . | ?
C[C@H](O)[C@H](O)[C@@H]1CNc2nc(N)[nH]c(=O)c2N1 | -9% | . | 4% | 11%
CC(C)CN(CCNC(=O)c1cc(-c2ccc(Cl)s2)nc2ccccc12)CC(C)C | 8% | -13%[10.9 µM] | -3% | 6%
O[C@@H](c1cc(C(F)(F)F)nc2c(Cl)cc(Cl)cc12)C1CCCCN1 (stereo partly drawn) | . | 18%[10.9 µM] | . | .
